Results filed as inconclusive are left out. Active and inactive are the calls of the source. Rule for the calls: active = hit-call score of the fitted dose curve at least 0.9, where 1 is the maximum; inconclusive = response in the unintended direction; inactive = score below 0.9.
Each compound was assayed against Peroxisome proliferator-activated receptor gamma (Homo sapiens) (UniProt P37231) (assay: OT_PPARg_PPARgSRC1_0480: Odyssey Thera (OT) 8-hour Protein-Complementation Assay for Peroxisome Proliferator-activated Receptor Gamma / SRC-1 Co-activator (AID 2283387);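 note: nuclear to cytoplasmic split Venus YFP fluorescence ratio reporting PPARg SRC-1 interaction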).
Protocol: OT_PPARg_PPARgSRC1_0480 is a cell-based assay that uses HEK293T, a human kidney cell line, with measurements taken at 8 hours after chemical dosing in a 384-well plate.OT_PPARg_PPARgSRC1_0480 is one of one assay component(s) measured or calculated from the OT_PPARg_PPARgSRC1_0480 assay. It is designed to make measurements of protein fragment complementation, a form of binding reporter, as detected with fluorescence intensity signals by Protein-fragment Complementation technology.Data from the assay component OT_PPARg_PPARgSRC1_0480 was analyzed into 1 assay endpoint. This assay endpoint, OT_PPARg_PPARgSRC1_0480, was analyzed in the positive analysis fitting direction relative to DMSO as the negative control and baseline of activity. Using a type of binding reporter, measures of receptor for gain-of-signal activity can be used to understand the binding at the pathway-level as they relate to the gene PPARG. Furthermore, this assay endpoint can be referred to as a primary readout, because the performed assay has only produced 1 assay endpoint. To generalize the intended target to other relatable targets, this assay endpoint is annotated to the nuclear receptor intended target family, where the subfamily is non-steroidal.
The OT PPARg/SRC-1 assay assessed receptor-chemical interactions using a rapidly maturing, intensely fluorescent mutant of YFP known as Venus, rationally dissected into two separate fragments. The fragments were obtained as follows: first, fragments coding for YFP1 and YFP2 (corresponding to amino acid residues 1-158 and 159-239 of the full length YFP, respectively) were generated by oligonucleotide synthesis (Blue Heron Biotechnology), and then PCR mutagenesis was used to generate the mutant fragments IFP1 and IFP2. Fusion constructs were transfected into HEK293T cells with a (Gly4Ser)2 linker between the PPARg/SRC-1 and YFP fragment genes to facilitate complementation when interacting proteins bring fragments into close proximity. The construct is transiently transfected in HEK293T cells 48 hours prior to treatment with test compounds. Cells are seeded into optical quality 384-well poly-D-lysine coated plates in MEM alpha medium (Invitrogen) supplemented with 10 percent FBS (Gemini Bio-Products) 1 percent penicillin and 1 percent streptomycin, and grown in 37C incubator equilibrated to 5 percent CO2. Cells are allowed to adhere for 24 hours prior to treatment with compounds of interest or controls for 8 hours. Cells are fixed in 4 percent formaldehyde and stained with Draq5 (BioStatus) to identify cells and subcellular compartment boundaries prior to signal detection. 8 Images per well were acquired on an Evotec Opera at 2 wavelengths (488 and 635nm), and the ratio of fluorescence in the nucleus relative to fluorescence in the cytoplasm (N/C Ratio) in the 488nm channel was calculated for a minimum of 350 cells per image.

Chain of Peroxisome proliferator-activated receptor gamma (Homo sapiens) (P37231 whole entry, looked up, the tested form may be a part): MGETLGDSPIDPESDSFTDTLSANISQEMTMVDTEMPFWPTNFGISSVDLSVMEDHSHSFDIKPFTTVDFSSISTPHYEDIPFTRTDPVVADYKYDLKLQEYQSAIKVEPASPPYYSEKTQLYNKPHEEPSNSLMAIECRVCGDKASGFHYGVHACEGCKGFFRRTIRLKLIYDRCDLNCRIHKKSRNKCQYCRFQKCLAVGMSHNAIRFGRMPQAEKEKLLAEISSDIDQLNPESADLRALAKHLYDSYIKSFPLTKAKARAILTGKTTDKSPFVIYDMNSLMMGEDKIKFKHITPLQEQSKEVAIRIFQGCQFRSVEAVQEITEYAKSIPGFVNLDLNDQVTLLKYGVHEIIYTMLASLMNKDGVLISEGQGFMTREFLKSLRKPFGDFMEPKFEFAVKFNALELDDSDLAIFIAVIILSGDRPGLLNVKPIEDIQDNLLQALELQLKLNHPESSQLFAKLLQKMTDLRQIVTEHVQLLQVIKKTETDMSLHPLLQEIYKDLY

outcome, inactive:
O=C(O)c1ccc(O)cc1, OC[C@H]1O[C@@H]2O[C@H]3[C@H](O)[C@@H](O)[C@@H](O[C@H]4[C@H](O)[C@@H](O)[C@@H](O[C@H]5[C@H](O)[C@@H](O)[C@@H](O[C@H]6[C@H](O)[C@@H](O)[C@@H](O[C@H]7[C@H](O)[C@@H](O)[C@@H](O[C@H]8[C@H](O)[C@@H](O)[C@@H](O[C@H]9[C@H](O)[C@@H](O)[C@@H](O[C@H]1[C@H](O)[C@H]2O)O[C@@H]9CO)O[C@@H]8CO)O[C@@H]7CO)O[C@@H]6CO)O[C@@H]5CO)O[C@@H]4CO)O[C@@H]3CO, ON=C1CCCCC1, CCCCCC(C=O)=Cc1ccccc1, Cc1cc(S(=O)(=O)O)ccc1N=Nc1c(O)ccc2ccccc12, Oc1ccc2cc(SSc3ccc4cc(O)ccc4c3)ccc2c1, C=C1CC[C@H](O)C/C1=C/C=C1\CCC[C@]2(C)[C@@H]([C@H](C)/C=C/[C@H](C)C(C)C)CC[C@@H]12, Nc1ccc2cc(S(=O)(=O)O)cc(O)c2c1N=Nc1ccccc1C(F)(F)F, CC(C)CCCCCCCCCCCCCCC(=O)O, COc1ccccc1N=Nc1c(S(=O)(=O)O)cc2cc(S(=O)(=O)O)cc(NC(C)=O)c2c1O, O=C(Nc1ccc2c(O)c(N=Nc3ccc(N=Nc4ccc(S(=O)(=O)O)cc4)cc3)c(S(=O)(=O)O)cc2c1)c1ccccc1, CC(C)CCOC(=O)c1ccccc1, CS(=O)(=O)OCCCCOS(C)(=O)=O, CCc1cc(Cc2cc(CC)cc(C(C)(C)C)c2O)c(O)c(C(C)(C)C)c1, Cc1ccc(S(N)(=O)=O)cc1, CCCCCC(=O)CC, COC(=O)c1ccc(C)cc1C1=NC(C)(C(C)C)C(=O)N1 (stereo not given) (tested in a mixture with another compound), CC(C)Nc1nc(N)nc(Cl)n1, CCCCCCCCCCCC(=O)OCC(O)CO (stereo not given), CCCCCC(C)=O, O=Cc1ccccc1S(=O)(=O)O, CCOc1ccccc1O, CCCCCCC(C)(C)S, OCC#CCO, Nc1ccccc1[N+](=O)[O-], OCCc1ccccc1, CCOC(=O)C1OC1c1ccccc1 (stereo not given), CCCCCCC(CO)CCCC (stereo not given), O=C(CC(=O)c1ccccc1)c1ccccc1, COc1ccc(N=Nc2cc(C)c(N=Nc3ccc(S(=O)(=O)O)cc3)cc2OC)cc1, Cc1cc(=O)oc2cc(N(C)C)ccc12, CCCCCCCCN1CCCC1=O, O=C(O)CCCCCCCCC(=O)O, C=C(C)C(=O)OCCOC1CC2CC1C1C=CCC21 (stereo not given), C#CC(C)(O)CC(C)C (stereo not given), CCNCCO, CCCCCCCC/C=C\CCCCCCCC(=O)OCC, CCc1ccc(O)cc1, CC1CCC(C(C)C)C(O)C1 (stereo not given), CC(C=O)Cc1ccc(C(C)(C)C)cc1 (stereo not given)

From PubChem BioAssay (EPA / NIEHS)
